Test results as given in PubChem BioAssay.
Values without a mark were called inactive. For some assays here: Results with a measured potency or affinity are listed apart. Active and inactive are the calls of the source. Unless noted, the rule behind the calls is not given here.

What was measured:
[1] = antimalarial activity against Dd2 strain (AID 2302;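 active = growth inhibition above 50% at the single 2 µM test dose, taken to imply half-maximal potency below 2 µM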;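 note: 0% = DMSO untreated growth and 100% = chloroquine plus artemisinin killed control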); conditions: P. falciparum Dd2 in RBCs, LDH growth readout, 72 h; at 2 µM; hits give high values
[2] = human hepatoma cell viability loss – ATP luminescence, cytotoxicity control for P. falciparum antimalarial project, primary screen (AID 2303;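 active = inhibition above 50%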;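 note: 0% = DMSO wells and 100% = digitonin-killed cells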); conditions: HepG2 viability, 24-48 h, at 10 µM, hits give high values
[3] = molecular target: L-lactate dehydrogenase (Plasmodium falciparum (isolate CDC / Honduras)) (UniProt Q27743); experiment: PfLDH activity inhibition – cell lysate, 3D7 strain, counter-screen for P. falciparum growth inhibition project (AID 2304);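 note: 0% = vehicle and 100% = reference inhibitor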; conditions: P. falciparum 3D7 crude extract, LDH APAD/NBT absorbance; at 2 µM; hits give high values
[4] = inhibition of 3D7 malaria parasite growth – strain 3D7 (AID 2306);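 note: 0% = DMSO wells and 100% = chloroquine plus artemisinin control wells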; conditions: P. falciparum 3D7 erythrocytic growth, LDH absorbance, 72 h; at 2 µM; hits give high values
[5] = molecular target: Calcium-dependent protein kinase 1 (Plasmodium falciparum (isolate 3D7)) (UniProt P62344); experiment: PfCDPK1 kinase inhibitors, biochemical, TCAMS library (AID 1159585; cut-off not given, nearly all actives have IC50 up to about 0.98 µM;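 note: inhibitors leave more ATP so luminescence rises with inhibition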); conditions: recombinant PfCDPK1, Kinase-Glo ATP depletion luminescence
[6] = molecular target: Plasmodium falciparum protein kinase 6 (PK6, PF3D7_1337100) (UniProt Q8IDW1); experiment: PfPK6 kinase inhibitors, biochemical, TCAMS library (AID 1159586); conditions: recombinant PfPK6, Kinase-Glo ATP depletion luminescence
[7] = molecular target: Protein kinase 7 (PK7), Plasmodium falciparum 3D7 (PF3D7_0213400) (UniProt Q7YTF7); experiment: inhibition of Plasmodium PK7 catalytic activity – biochemical, TCAMS antimalarial set, Kinase-Glo luminescence (AID 1159587); conditions: recombinant PfPK7, Kinase-Glo ATP depletion luminescence
[8] = molecular target: Calcium-dependent protein kinase 4 (Plasmodium falciparum (isolate 3D7)) (UniProt Q8IBS5); experiment: PfCDPK4 kinase inhibitors, biochemical, TCAMS library (AID 1159588; cut-off not given, nearly all actives have IC50 up to about 0.91 µM); conditions: recombinant PfCDPK4, Kinase-Glo ATP depletion luminescence
Chain of Calcium-dependent protein kinase 4 (Plasmodium falciparum (isolate 3D7)) (Q8IBS5 whole entry, looked up): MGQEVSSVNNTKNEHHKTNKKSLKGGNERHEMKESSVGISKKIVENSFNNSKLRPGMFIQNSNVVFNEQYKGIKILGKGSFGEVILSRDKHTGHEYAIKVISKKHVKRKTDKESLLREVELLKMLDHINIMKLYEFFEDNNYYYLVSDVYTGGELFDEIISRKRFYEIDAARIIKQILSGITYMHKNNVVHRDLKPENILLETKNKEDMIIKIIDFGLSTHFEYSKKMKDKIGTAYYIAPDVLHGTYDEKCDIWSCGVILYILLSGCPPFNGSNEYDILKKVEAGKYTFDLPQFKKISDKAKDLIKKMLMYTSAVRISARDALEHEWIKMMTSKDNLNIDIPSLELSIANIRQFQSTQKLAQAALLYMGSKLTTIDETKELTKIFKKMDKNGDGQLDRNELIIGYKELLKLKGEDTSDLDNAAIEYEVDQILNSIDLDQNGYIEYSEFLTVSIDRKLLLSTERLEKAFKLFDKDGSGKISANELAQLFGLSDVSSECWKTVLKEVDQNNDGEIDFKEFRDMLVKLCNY

Chain of Plasmodium falciparum protein kinase 6 (PK6, PF3D7_1337100) (Q8IDW1 1-305): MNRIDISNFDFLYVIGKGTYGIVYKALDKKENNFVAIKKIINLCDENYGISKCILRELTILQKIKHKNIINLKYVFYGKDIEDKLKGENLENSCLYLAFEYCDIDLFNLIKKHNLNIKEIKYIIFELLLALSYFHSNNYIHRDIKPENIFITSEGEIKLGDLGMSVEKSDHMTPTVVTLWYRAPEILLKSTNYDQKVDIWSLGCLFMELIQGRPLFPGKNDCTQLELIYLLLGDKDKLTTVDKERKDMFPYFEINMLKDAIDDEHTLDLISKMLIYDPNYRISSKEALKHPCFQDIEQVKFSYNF
Chain of Calcium-dependent protein kinase 1 (Plasmodium falciparum (isolate 3D7)) (P62344 whole entry, looked up): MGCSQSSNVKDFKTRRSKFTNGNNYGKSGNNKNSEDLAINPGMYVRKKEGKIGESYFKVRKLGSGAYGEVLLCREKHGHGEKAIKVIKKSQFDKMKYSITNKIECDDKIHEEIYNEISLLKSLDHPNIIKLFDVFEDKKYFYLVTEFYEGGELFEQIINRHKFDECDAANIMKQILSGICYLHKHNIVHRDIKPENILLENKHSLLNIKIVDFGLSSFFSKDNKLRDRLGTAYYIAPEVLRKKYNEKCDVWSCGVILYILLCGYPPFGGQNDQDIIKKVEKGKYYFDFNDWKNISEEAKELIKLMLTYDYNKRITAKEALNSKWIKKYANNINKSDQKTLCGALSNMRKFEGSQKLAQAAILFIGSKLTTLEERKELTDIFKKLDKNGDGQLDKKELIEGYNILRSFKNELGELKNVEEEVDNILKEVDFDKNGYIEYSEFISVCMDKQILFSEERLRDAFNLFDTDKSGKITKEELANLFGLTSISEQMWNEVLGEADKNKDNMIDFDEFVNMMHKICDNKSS
Chain of L-lactate dehydrogenase (Plasmodium falciparum (isolate CDC / Honduras)) (Q27743 whole entry, looked up): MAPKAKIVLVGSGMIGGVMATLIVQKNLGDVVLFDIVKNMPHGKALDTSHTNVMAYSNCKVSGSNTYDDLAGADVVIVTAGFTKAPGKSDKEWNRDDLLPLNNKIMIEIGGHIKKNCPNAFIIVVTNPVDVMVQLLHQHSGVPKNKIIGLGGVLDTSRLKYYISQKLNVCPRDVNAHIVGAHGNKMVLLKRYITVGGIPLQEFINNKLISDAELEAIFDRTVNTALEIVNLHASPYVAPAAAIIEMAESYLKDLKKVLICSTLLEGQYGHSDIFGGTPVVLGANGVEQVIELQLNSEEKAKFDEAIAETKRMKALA
Chain of Protein kinase 7 (PK7), Plasmodium falciparum 3D7 (PF3D7_0213400) (Q7YTF7 1-343): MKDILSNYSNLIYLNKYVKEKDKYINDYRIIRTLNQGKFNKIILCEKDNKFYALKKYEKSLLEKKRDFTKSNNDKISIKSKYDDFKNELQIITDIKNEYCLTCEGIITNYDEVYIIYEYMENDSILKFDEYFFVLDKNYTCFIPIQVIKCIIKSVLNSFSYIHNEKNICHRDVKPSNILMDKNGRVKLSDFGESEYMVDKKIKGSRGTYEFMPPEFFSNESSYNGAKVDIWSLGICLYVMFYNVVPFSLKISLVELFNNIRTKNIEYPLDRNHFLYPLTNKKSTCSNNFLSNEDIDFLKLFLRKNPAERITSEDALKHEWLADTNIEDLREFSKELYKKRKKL

Compound | growth inhibition [1] | inhibition [2] | inhibition [3] | growth inhibition [4] | outcome [5] | outcome [6] | outcome [7] | outcome [8]
COc1ccc2nccc(N3CCC(SCCNCc4ccc5c(n4)NC(=O)CO5)C3)c2n1 (stereo not given) | 9% | 30% | -2% | 101% (active) | inactive | inactive | inactive | inactive
CCC1(CC)CN(c2ccccc2)c2ccc(O)cc2S(=O)(=O)C1CC(C)C (stereo not given) | 89% (active) | -7% | 2% | 96% (active) | inactive | inactive | inactive | inactive
COc1ccc(NC(=O)c2cc(NC(=O)C3(N)CC3)c(=O)n(Cc3ccc(C(N)=O)cc3)c2)cc1 | 72% (active) | 21% | 3% | 95% (active) | inactive | inactive | inactive | inactive
Cc1cccc2[nH]c(-c3ccc(-c4cccc(NC(=O)NCc5ccccc5)c4)cc3)nc12 | 0% | 25% | -6% | 95% (active) | inactive | inactive | inactive | inactive
Cc1cc(-c2nc3ccc(C(=N)N)cc3[nH]2)c(C)cc1-c1nc2ccc(C(=N)N)cc2[nH]1 | 97% (active) | 0% | -1% | 96% (active) | inactive | inactive | inactive | inactive
Cc1ccc2nc(C)cc(NN=Cc3ccccc3Cl)c2c1 | 62% (active) | 6% | -2% | 100% (active) | inactive | inactive | inactive | inactive
Cc1cc(NC(=O)c2cccs2)ccc1OC1CCN(Cc2ccc(F)cc2)CC1 | 92% (active) | 7% | -1% | 94% (active) | inactive | inactive | inactive | inactive
O=C(NCc1ccccc1)Nc1cccc(-c2cccc(-c3nc4ccc(C(F)(F)F)cc4[nH]3)c2)c1 | 30% | 56% (active) | 0% | 95% (active) | inactive | inactive | inactive | inactive
CCC(CC)(Cc1ccccc1)NC(=O)[C@H](CC1CCCCC1)Nc1ccc(C#N)c2ccccc12 | 76% (active) | 4% | -5% | 95% (active) | inactive | inactive | inactive | inactive
COc1cc2nc(NCCCOC(C)C)n3nc(-c4ccccc4)nc3c2cc1OC | 97% (active) | -3% | -1% | 94% (active) | inactive | inactive | inactive | inactive
CCOc1cc(C)ccc1C1CCN(CCCCNC(=O)c2ccc(-c3ccc(C(F)(F)F)cn3)cc2)CC1 | 45% | 55% (active) | 5% | 99% (active) | inactive | inactive | inactive | inactive
Fc1ccc2nc(-c3cccc(-c4ccc(CN5CCN(c6cnccn6)CC5)cc4)c3)[nH]c2c1 | 31% | 19% | -4% | 96% (active) | inactive | inactive | inactive | inactive
CCc1cn2c3c(cc(C(=O)N[C@@H](Cc4cccc(F)c4)[C@H](O)CNC4CCOCC4)cc13)N(C)S(=O)(=O)CC2 | 97% (active) | -2% | -2% | 97% (active) | inactive | inactive | inactive | inactive
CC(CN(C)C)C(=O)Nc1cccc(-c2ccc(-c3nc4ccccc4[nH]3)s2)c1 (stereo not given) | 47% | 13% | 7% | 100% (active) | inactive | inactive | inactive | inactive
CN(C)CCNc1nccc(N2CCc3ncnc(Nc4ccc(OCc5cccc(F)c5)c(Cl)c4)c3C2)n1 | 97% (active) | 65% (active) | 6% | 100% (active) | inactive | inactive | inactive | inactive
O=C(c1ccc([N+](=O)[O-])o1)N1CCC(c2cn(Cc3cccc(F)c3)c3ccccc23)CC1 | 95% (active) | 1% | -2% | 97% (active) | inactive | inactive | inactive | inactive
O=C(Nc1ccccc1F)NC1CCN(c2ccnc(Nc3ccc(F)cc3)n2)C1 (stereo not given) | 74% (active) | 0% | -7% | 95% (active) | inactive | inactive | inactive | inactive
Cc1onc(-c2ccccc2)c1-c1nc(NCc2ccccc2Cl)no1 | 92% (active) | 2% | -3% | 99% (active) | inactive | inactive | inactive | inactive
Nc1ncc(-c2ccccc2)cc1-c1cccc2ncccc12 | 99% (active) | 82% (active) | -2% | 97% (active) | inactive | inactive | inactive | inactive
CC(C)(C)C(Cn1ccnc1)NCc1cn[nH]c1-c1ccc(-c2ccccc2)cc1 (stereo not given) | 69% (active) | 15% | -2% | 98% (active) | inactive | inactive | inactive | inactive

Compound | growth inhibition [1] | inhibition [2] | inhibition [3] | growth inhibition [4] | outcome [5] | outcome [6] | outcome [7] | outcome [8]
CCN(CC)CCN(Cc1ccc(-c2ccc(C(F)(F)F)cc2)cc1)C(=O)Cn1c(SCc2ccc(F)cc2)nc(=O)c2ccccc21 | 48% | 47% | 6% | 98% (active) | inactive | inactive | inactive | inactive
Cc1ccc(C)c(NC(=O)NC2CCN(c3ccnc(Nc4ccc(F)cc4)n3)C2)c1 (stereo not given) | 74% (active) | -2% | -3% | 100% (active) | inactive | inactive | inactive | inactive
NC(=O)c1ccc(-c2ccc3ccnc(N)c3c2)cc1 | 98% (active) | 56% (active) | -2% | 101% (active) | inactive | inactive | inactive | inactive
COc1ccc(NC(=O)Nc2ccc(-c3ccc(-c4nc5ccccc5[nH]4)cc3)cc2)cc1 | 27% | 22% | 5% | 100% (active) | inactive | inactive | inactive | inactive
CCc1c(CCNCCCCCNCCc2ccc(OC)c(OC)c2CC)ccc(OC)c1OC | 1% | 59% (active) | -1% | 101% (active) | inactive | inactive | inactive | inactive
COc1ccc2c(NN=Cc3ccccc3[N+](=O)[O-])ccnc2c1 | 97% (active) | 98% (active) | -3% | 102% (active) | inactive | inactive | inactive | inactive
CCN(CC)C(=NC(N)=NCCCCCCN=C(N)N=C(Nc1ccc(Cl)cc1)N(CC)CC)Nc1ccc(Cl)cc1 | 96% (active) | 1% | 8% | 97% (active) | inactive | inactive | inactive | inactive
CCCCCCCCn1c2c(c(=N)c3c1CCC3)CCCC2 | 100% (active) | 57% (active) | 2% | 101% (active) | inactive | inactive | inactive | inactive
CNC(=O)c1cnc(Nc2ccc(N3CCOCC3)cc2)nc1Nc1cccc(O)c1 | 78% (active) | 23% | -2% | 90% (active) | inactive | inactive | inactive | inactive
CCCCCC(=O)NCC(NCCCNc1cc(=O)c2ccccc2[nH]1)c1cc(Br)cc(Br)c1 (stereo not given) | 66% (active) | -1% | -8% | 96% (active) | inactive | inactive | inactive | inactive
CN1CCc2cc(NS(=O)(=O)c3ccc(-c4ccc(Cl)s4)cc3)c(N3CCCCC3)cc2CC1 | 29% | 14% | 3% | 98% (active) | inactive | inactive | inactive | inactive
FC(F)(F)c1ccc2nc(-c3ccc(-c4ccc(CN5CCN(c6cnccn6)CC5)cc4)cc3)[nH]c2c1 | 50% (active) | 21% | -7% | 99% (active) | inactive | inactive | inactive | inactive
CC(C)NCc1ccc(-c2cccc(NC(=O)c3ccc(F)cc3)c2)cc1 | 7% | 28% | 6% | 91% (active) | inactive | inactive | inactive | inactive
O=c1cc(NCCCNCc2cc(Br)cs2)[nH]c2ccccc12 | 5% | 11% | -2% | 85% (active) | inactive | inactive | inactive | inactive
NC(N)=NN=CC(=O)Nc1ccc(Br)cc1 | 1% | 5% | 0% | 100% (active) | inactive | inactive | inactive | inactive
COc1cc(Cc2cnc(N)nc2N)ccc1OCc1cccc(Oc2ccccc2)c1 | 21% | 18% | 0% | 84% (active) | inactive | inactive | inactive | inactive
O=C(/C=C/c1ccc(F)cc1)NC1CCC(CCN2CCc3ccccc3CC2)CC1 (stereo not given) | 36% | 27% | 4% | 91% (active) | inactive | inactive | inactive | inactive
COc1ccc(CNc2nccc3ccc(-c4ccc5nccn5c4)cc23)cc1 | 47% | 17% | -4% | 95% (active) | inactive | inactive | inactive | inactive
CCOc1cc2ccccc2cc1CNCCCCCCNCc1cc2ccccc2cc1OCC | 76% (active) | 99% (active) | 2% | 101% (active) | inactive | inactive | inactive | inactive
N#Cc1cccc(NC(=O)Nc2ccc(-c3csc(-c4nc5ccccc5[nH]4)c3)cc2)c1 | 97% (active) | 63% (active) | -3% | 103% (active) | inactive | inactive | inactive | inactive
